DT40 TDP1 no CPT – qHTS for Inhibitors of human tyrosyl-DNA phosphodiesterase 1 (TDP1): qHTS in cells in absence of CPT; DT40 Tdp1-/- hTDP1 cells, no CPT, ATP luminescence, 48 h; Potency, µM (series often up to 46.2 µM), inactives show at the top dose activity change, negative = growth inhibition, usual class: inhibitors; actives 15% (n = 420,000); AID 686978, 2013; further: nearly all actives have a fitted effect of over 55% in size
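Cells were dispensed at 400 per well, compounds added by pin tool, plates incubated ≥48 hr at 37 °C, then CellTiter-Glo added for 30 min at room temperature before luminescence reading. Line: DT40 Tdp1-/- complemented with hTDP1; camptothecin omitted.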
RORgamma inh – blocks mouse ROR gamma transcriptional activity. Potency, µM (top dose mostly 53.6 µM), inactives show top-dose activity change, negative = inhibition, usual class: inhibitors. actives 5.4% (n = 310,000). Drosophila S2 Gal4-RORgamma UAS-luciferase reporter, 20 h; further: nearly all actives have a fitted effect of over 60% in size
Target sequence (P51450 whole entry, looked up, the tested form may be a part): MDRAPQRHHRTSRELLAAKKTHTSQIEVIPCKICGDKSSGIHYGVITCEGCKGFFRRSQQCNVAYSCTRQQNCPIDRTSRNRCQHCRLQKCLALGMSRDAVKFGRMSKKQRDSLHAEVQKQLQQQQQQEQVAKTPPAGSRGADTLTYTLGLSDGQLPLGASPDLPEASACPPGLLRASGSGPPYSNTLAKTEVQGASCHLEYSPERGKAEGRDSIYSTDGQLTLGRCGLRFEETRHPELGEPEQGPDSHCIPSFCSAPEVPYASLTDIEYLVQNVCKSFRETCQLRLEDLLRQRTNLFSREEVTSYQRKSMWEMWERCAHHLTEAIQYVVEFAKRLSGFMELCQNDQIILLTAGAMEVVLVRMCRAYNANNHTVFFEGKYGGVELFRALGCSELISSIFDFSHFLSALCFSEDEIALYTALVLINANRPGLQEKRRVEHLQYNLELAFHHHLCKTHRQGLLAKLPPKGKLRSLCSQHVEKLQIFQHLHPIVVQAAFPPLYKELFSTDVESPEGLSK
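Stable Schneider cell line, Gal4 DNA-binding domain fused to ROR gamma, UAS-luciferase. Cmpd 1 hr RT → CuSO4 700 uM final → 20 hr RT → luciferase reagent 10 min → luminescence.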
VP16 counter – counter-screen for ROR gamma inhibitors: Gal4-VP16 reporter. AID 2546. Potency, µM (doses to about 53.6 µM), for the others: at the highest dose activity, negative = inhibition, usual class: inhibitors. actives 3.5% (n = 310,000). Drosophila S2 Gal4-VP16 UAS-luciferase, luminescence, 20 h;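 further: Gal4-VP16 expression switched on by copper sulfate through the metallothionein promoter; nearly all actives have a fitted effect of over 50% in size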
ELG1 DNA repair – blocks ELG1-dependent DNA repair in HEK293T cells. AID 504467. HEK293T ELG1-luciferase reporter, luminescence, 16 h; DNA damage induced by 5-fluorouridine. Potency, µM (highest dose often 46.1 µM), without a hit: top-dose activity change, negative = inhibition, most hits filed as inhibitors. actives 2.3% (n = 330,000); further: nearly all actives have a fitted effect of over 55% in size
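In this reporter screen, reduction of luminescence relative to DMSO vehicle indicated activity. Compounds and 5-fluorouridine were added together to 2,000 cells per well, incubated for 16 hr at 37 °C, then developed with ONE-Glo.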
DT40 TDP1 CPT – DT40-hTDP1 cell growth loss with CPT | AID 686979 | actives 12% (n = 420,000) | Potency, µM (highest dose often 46.2 µM), inactives show top-dose activity change, negative = growth inhibition, actives largely listed as inhibitors | chicken DT40 Tdp1-/-;hTDP1 cells + 20 nM CPT, ATP luminescence, 48 h; further: nearly all actives have a fitted effect of over 55% in size
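Chicken DT40 Tdp1-/- cells stably complemented with human TDP1 were seeded at 400 cells/well in medium containing 20 nM camptothecin, exposed to pin-transferred compounds, and grown at 37 °C for at least 48 hr. Viability was read as ATP luminescence.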
ALOX12 inh – blocks human arachidonate 12S-lipoxygenase. P18054. purified 12hLO, xylenol orange hydroperoxide absorbance. Potency, µM (titrated, usually from 108 µM), without a hit: top-dose activity change, negative = inhibition, hits mostly inhibitors. actives 1.1% (n = 580,000). AID 1671190
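Purified human 12hLO at 150 nM in 25 mM Hepes, 0.01% Triton X-100, pH 7.0, preincubated 15 min at room temperature with compound. Reaction started with 40 uM arachidonic acid, 30 min at room temperature. Hydroperoxide measured by Fe-xylenol orange, 573/405 nm absorbance ratio.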
Numbers without * were called inactive; ? = inconclusive; . = not tested or not shown; [ ] = dose if it differs, or a comment. An excerpt weighted towards active compounds, which were near 15% of everything screened. The call rests on the fitted dose curve; in most records, active means well fitted curve in the direction sought with a large enough effect; inconclusive means small, poorly fitted or top-dose-only effect, or another doubt; inactive means no such curve, though single readings can be large; an effect the other way counts as inactive or inconclusive. On the % scale 0 is the no-effect control and ±100 the full control effect; potency means the concentration at half of the fitted maximal effect.

SMILES	DT40 TDP1 no CPT	RORgamma inh	VP16 counter	ELG1 DNA repair	DT40 TDP1 CPT	ALOX12 inh
Oc1c(CN2CCOCC2)cc(COCc2ccccc2)c2cccnc12	4.11µM*	0.794µM*	0.0891µM*	?	4.61µM*	?
Cn1cnc2c1c(=O)n(CC(=O)N1CC(C(=O)N3CCOCC3)Oc3ccccc31)c(=O)n2C (configuration not stated)	.	.	.	.	.	34.3%
O=C(Nc1ccncc1)C1CCN(S(=O)(=O)c2c(Cl)cccc2Cl)CC1	18.4µM*	.	.	-10.0%	?	12.7%
O=[N+]([O-])c1cccc(/C=N/n2c(COc3ccccc3)n[nH]c2=S)c1	4.0%	12.6µM*	?	-4.3%	-14.6%	?
CC(C)NC(=O)c1ccc(-c2ccccc2C(F)(F)F)o1	-15.0%	5.2%	?	?	-20.8%	12.1%
CCN(C(=O)CN1CCC(c2cc3ccccc3[nH]2)CC1)C1CC1	.	.	.	.	.	-12.7%
CC(=O)Nc1ccc(S(=O)(=O)Nc2ccc3c(c2)N(S(C)(=O)=O)CC3)cc1	.	.	.	.	.	-5.0%
CCOC(=O)c1cc(-c2ccccc2)n(CC(=O)NCc2ccc(C)cc2)c1C	8.2µM*	.	.	.	?	-13.5%
Cc1ccc(C(=O)N2CC[C@@H]3CN(S(C)(=O)=O)[C@@H]3C2)cc1C	.	.	.	.	.	2.2%
NS(=O)(=O)c1ccc(NC(=S)N2CCN(c3ccc(Cl)c(Cl)c3)CC2)cc1	6.51µM*	?	?	-2.1%	6.51µM*	-18.3%
COc1cc2ccnc(C=O)c2cc1OC	2.59µM*	.	.	.	4.61µM*	.
O=C(c1nn(-c2ccccc2)c(=O)c2ccccc12)N1CCN(CCN2CCCC2)CC1	.	.	.	.	.	0.7%
O=C(COc1cccc2c1CCN(Cc1ccc(Cl)cc1)C2=O)N1CCOCC1	?	36.7%	-14.8%	11.6µM*	?	5.0%
CCCC1CCCN(C(=O)Cn2nc(C)c3ccccc3c2=O)CC1 (configuration not stated)	.	.	.	.	.	29.3%
CC(C)CCNC(=O)c1cc2n(n1)CC(c1ccc3c(c1)OCO3)OC2 (configuration not stated)	.	.	.	.	.	-7.7%
CN(C)C[C@@H]1CN(Cc2ccccc2)C[C@H]1NC(=O)c1cn(C)cn1	.	.	.	.	.	92.9%
O=C(NCc1ccc(OC(F)(F)F)cc1)c1cccc2c1C(=O)c1ccc(N3CCCC3)cc1S2(=O)=O	18.4µM*	.	.	0.9%	-25.2%	-6.7%
Cc1ccc(C)c(N2CCN(c3c(CN4CCCC4)c(=O)oc4ccccc34)CC2)c1	25.9µM*	.	.	.	20.6µM*	-25.1%
CC(C)[C@H](NC(=O)c1ccc(Cl)cc1)C(=O)OCC(=O)N1CCN(c2ccccc2)CC1	20.6µM*	.	.	?	?	?
Cc1ccc(NC(=O)c2nn(C)c3c2CCc2sccc2-3)cc1F	.	.	.	.	.	-5.9%
NC(=O)C1Cc2ccccc2CN1C(=O)CCc1nc2ccccc2[nH]c1=O (configuration not stated)	.	.	.	.	.	5.1%
Cc1cc(C(=O)COC(=O)c2ccccc2Br)c(C)n1CC1CCCO1 (configuration not stated)	?	14.1µM*	8.91µM*	?	?	4.4%
